Rows were chosen to be rich in hits. Some 1.8% of all compounds tested hit in one or more screens of this group.
Mtb hypoxia rep = inhibitors of hypoxia-regulated fluorescent reporter in Mycobacterium tuberculosis. M. tuberculosis hypoxia-regulated fluorescent reporter, fluorescence. fluorescence inhibition, % (no concentration beside the values). actives 0.1% (n = 300,000). AID 1159583; in the data active = fluorescence inhibition mostly above about 23%, no sharp cut-off; inactive = mostly below about 17%
PriA SSB inh = K. pneumoniae PriA-SSBct interaction inhibition | actives 0.6% (n = 430,000) | AlphaScreen SSBct-PriA binding, biotinylated peptide | inhibition, % at 33 µM; in the data active = inhibition mostly above about 37%, no sharp cut-off; inactive = mostly below about 20%;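 also: plate controls were negative control peptide for no effect and reference peptide for full effect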
PfHsp40 rescue = compounds rescuing yeast from Plasmodium falciparum HSP40 toxicity; growth rescue, % at 12.5 µM; AID 504582; S. cerevisiae expressing PfHsp40, growth rescue, ATP luminescence; actives 0.68% (n = 340,000); in the data active = growth rescue above about 28%, passing the limit was not always enough;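 also: yeast W303a lacking pdr1 and pdr3 grown in galactose medium; growth measured after three days at 30 °C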
ugtP null kill = kills S. aureus RN4220 lacking UgtP | AID 1259309 | growth inhibition, % (concentration not given with the values) | S. aureus RN4220 ugtP deletion, OD600 growth, 16 h | actives 0.54% (n = 330,000); in the data active = growth inhibition above about 68%;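 also: plate controls were untreated wells for no effect and antibiotic for full effect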
VHR inh abs = inhibitors of human VHR1 phosphatase (DUSP3) | recombinant VHR phosphatase, pNPP absorbance | inhibition, % at 13.3 µM | actives 0.52% (n = 290,000) | AID 1654; in the data active = inhibition above about 50%
Target sequence (P51452 whole entry, looked up): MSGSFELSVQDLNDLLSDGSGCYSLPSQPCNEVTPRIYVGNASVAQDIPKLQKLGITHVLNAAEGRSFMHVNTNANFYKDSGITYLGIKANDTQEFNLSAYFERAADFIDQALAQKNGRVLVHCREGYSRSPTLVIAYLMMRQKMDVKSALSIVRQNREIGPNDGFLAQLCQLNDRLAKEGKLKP
Sa RN4220 lethal = S. aureus RN4220 growth inhibition; AID 1259311; inhibition, % (test concentration not listed); OD600, 16 h; actives 0.33% (n = 330,000); in the data active = inhibition above about 85%;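 also: plate controls were untreated cells for no effect and reference antibiotic for full effect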
* = called active by the depositor.

What do the screens show for `COc1ccc(C(=O)N/N=C/c2ccc(OC)c(COc3ccc(F)cc3)c2)cc1`?
PfHsp40 rescue: 1; VHR inh abs: 19

Results for COc1cccc(CSc2nc(CC(=O)Nc3ccccc3C(N)=O)cc(=O)[nH]2)c1 ?
PriA SSB inh: -11

What do the screens show for `Cc1c(N=Cc2nc3ccccc3n2C)c(=O)n(-c2ccccc2)n1C`?
Mtb hypoxia rep: -3; PriA SSB inh: -9; PfHsp40 rescue: -1; ugtP null kill: -2; VHR inh abs: 31; Sa RN4220 lethal: 1

How did Cc1ccc(-n2nnnc2SC(C(=O)c2c[nH]c3ccccc23)c2ccccc2)cc1 (stereo unspecified) do in these assays?
Mtb hypoxia rep: 2; PriA SSB inh: -11; PfHsp40 rescue: -2; ugtP null kill: 90*; VHR inh abs: 8; Sa RN4220 lethal: 65

Results for O=C1NC(=S)SC1=Cc1ccccc1Br ?
Mtb hypoxia rep: 21; PriA SSB inh: -4; PfHsp40 rescue: inconclusive; ugtP null kill: 100*; Sa RN4220 lethal: 100*

What do the screens show for `CCN(CC)CCN(C(=O)/C=C/c1cccs1)c1nc2ccc(OC)cc2s1`?
Mtb hypoxia rep: -1; PriA SSB inh: 2; PfHsp40 rescue: 0; ugtP null kill: 2; Sa RN4220 lethal: 1

Results for COc1cc2c(c(OC)c1OC)-c1ccc(O)c(=O)cc1[C@@H](NC(C)=O)CC2 ?
PriA SSB inh: -13; PfHsp40 rescue: 325*

How did O=C(O)c1ccc(N2CCc3ccccc32)c([N+](=O)[O-])c1 do in these assays?
Mtb hypoxia rep: 10; PriA SSB inh: -5; PfHsp40 rescue: -1; ugtP null kill: 6; VHR inh abs: 10; Sa RN4220 lethal: 6

Results for O=S1(=O)N=C(Nc2ccc(S(=O)(=O)N3CCCCC3)cc2)c2ccccc21 ?
Mtb hypoxia rep: 12; PriA SSB inh: -28; PfHsp40 rescue: -1; ugtP null kill: 10; VHR inh abs: 53*; Sa RN4220 lethal: 3

Results for COc1ccc(C2C(=C(O)c3ccc(Br)cc3)C(=O)C(=O)N2C)cc1 (stereo unspecified) ?
PriA SSB inh: 6

Results for CC(=NNC(=O)c1ccc(Cl)c(S(=O)(=O)Nc2ccccc2Cl)c1)c1ccncc1 ?
Mtb hypoxia rep: 4; PriA SSB inh: 5; ugtP null kill: -12; Sa RN4220 lethal: 2

How did CC1Cc2ccccc2N1S(=O)(=O)c1cccc(C(=O)NCc2ccncc2)c1 (stereo unspecified) do in these assays?
Mtb hypoxia rep: -11; PriA SSB inh: 9; PfHsp40 rescue: 0; ugtP null kill: -5; Sa RN4220 lethal: 3

Results for Cc1cccc(NC(=O)CSc2ccc(-c3ccccn3)nn2)c1 ?
PriA SSB inh: 71*

How did O=C(CSc1ccc(-c2ccccn2)nn1)N1CCN(c2ccccc2)CC1 do in these assays?
PriA SSB inh: -16

Results for Cc1ccc(N2CCN(C(=O)c3ccc(C(C)(C)C)cc3)CC2)c(C)c1 ?
PriA SSB inh: -3

What do the screens show for `Cn1c(-c2ccc(Cl)cc2)cnc1N`?
Mtb hypoxia rep: 9; PriA SSB inh: 54*; PfHsp40 rescue: 0; ugtP null kill: 3; VHR inh abs: 24; Sa RN4220 lethal: 5

How did CCNc1cc(O)ccc1C do in these assays?
PriA SSB inh: 17; PfHsp40 rescue: 77*

Results for COc1cc(C(=O)NCC(=O)NN=Cc2ccccn2)cc(OC)c1OC ?
Mtb hypoxia rep: -2; PriA SSB inh: 5; ugtP null kill: 4; Sa RN4220 lethal: -2

What do the screens show for `O=C(CCCN1C(=O)c2cccc3cccc(c23)C1=O)Nc1ccc(-c2nc3ccccc3s2)cc1`?
PriA SSB inh: -2

What do the screens show for `CCOC(=O)N1CCN(C(=O)c2ccc(OC)c(I)c2)CC1`?
PriA SSB inh: -3

Results for Cc1ccc(Nc2c([N+](=O)[O-])ccc3c2=NC2(CCCCC2)N=3)cc1 ?
Mtb hypoxia rep: 10; PriA SSB inh: -12; PfHsp40 rescue: 59*; ugtP null kill: 4; VHR inh abs: 42; Sa RN4220 lethal: 1

Results for Cc1cc(C)cc(C(=O)NCCn2cc(SCC(=O)Nc3nnc(C)s3)c3ccccc32)c1 ?
PriA SSB inh: 23

What do the screens show for `CCCCCCCCCCOC(=O)Cn1c(COc2ccccc2C)[n+](C)c2ccccc21`?
PriA SSB inh: 1; PfHsp40 rescue: 9; VHR inh abs: 4

How did Cc1ccc(S(=O)(=O)N2CCN(c3ncnc4scc(-c5ccccc5)c34)CC2)cc1 do in these assays?
Mtb hypoxia rep: 3; PriA SSB inh: 0; PfHsp40 rescue: 3; ugtP null kill: 58; Sa RN4220 lethal: 91*

How did O=c1oc2ccccc2n1Cc1cccc(F)c1 do in these assays?
Mtb hypoxia rep: 8; PriA SSB inh: -3; PfHsp40 rescue: 1; ugtP null kill: 6; VHR inh abs: 53*; Sa RN4220 lethal: 7

How did COc1ccc(C(=O)/C=C2/C(=O)Nc3ccccc32)cc1OC do in these assays?
PriA SSB inh: -2; PfHsp40 rescue: -2; VHR inh abs: 71

How did CC(C)S(=O)(=O)c1ccc(C(=O)Nc2nnc(-c3ccncc3)o2)cc1 do in these assays?
PriA SSB inh: 7

How did Cc1cc(C=C2C(=O)N(C)C(=S)N2C)ccc1N1CCCC1 do in these assays?
Mtb hypoxia rep: 0; ugtP null kill: -11; Sa RN4220 lethal: 20

Results for N#CC1=C(N)C(C#N)(C#N)C2(C(=O)Nc3ccccc32)C2CCCC=C12 (stereo unspecified) ?
Mtb hypoxia rep: 9; PriA SSB inh: -15; PfHsp40 rescue: 30*; ugtP null kill: -15; VHR inh abs: 11; Sa RN4220 lethal: 17

How did Cc1ccc(-c2nc3ccccn3c2NCc2ccc3c(c2)OCO3)cc1 do in these assays?
Mtb hypoxia rep: 6; PriA SSB inh: 45*; PfHsp40 rescue: -2; ugtP null kill: -4; VHR inh abs: -2; Sa RN4220 lethal: 2

Results for Cc1ccc(-n2c(O)c(C=Nc3ccccc3N)c(=O)[nH]c2=O)cc1C ?
PriA SSB inh: 8; PfHsp40 rescue: 40*; ugtP null kill: -1; VHR inh abs: 21; Sa RN4220 lethal: 0

How did Oc1[nH]c2ccccc2c1N=NC(=S)N1CCOCC1 do in these assays?
PriA SSB inh: 59*; PfHsp40 rescue: 2; VHR inh abs: 5

What do the screens show for `CC1(C)SC2C(NC(=O)C3(N)CCCCC3)C(=O)N2C1C(=O)O` (stereo unspecified)?
Mtb hypoxia rep: 21; PriA SSB inh: -6; PfHsp40 rescue: 1; ugtP null kill: 101*; Sa RN4220 lethal: 100*
